Experiment in all cases: NCI-60 one-dose screen, 48 h (100 = growth as untreated, 0 = no growth, -100 = all killed)
Conditions in all cases: 10 µM unless noted

The subject of test [1] is HCT-15 colon.
Test [2] concerns HT29 colon.
The test system of test [3] is SNB-75 CNS.
For test [4], the system named is SNB-19 CNS.
Test [5] relates to U251 CNS.
For test [6], the system named is PC-3 prostate.
For test [7], the system named is UACC-62 melanoma.
Test [8] concerns LOX IMVI melanoma.
In test [9] the test system is SK-MEL-28 melanoma.

About 83,000 compounds went through this panel and 20% of them were active in at least one assay; those are over-represented in the sample as a whole.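 Percent growth is the endpoint: 0 to 100 indicates growth inhibition (40 means 60% inhibition), 0 means no net growth, and negative values indicate cell death.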 A number with no mark means an inactive call. The source made the active and inactive calls. The calls were made as follows: active = growth percent below 10; inactive = the rest.

With `O=C1C=C(OCC=C(Cl)Cl)C(=O)c2ccccc21`, the growth in test [1] is 64.2%; in [2] it was 82.4%; in test [3], 50.6%; in test [4] it was 98.7%; in [5] it was 75.7%; in test [6], 80.9%. Moreover, the growth in test [7] is 87%; in test [8], 28.8%; in test [9], 104%.

Regarding `Nc1nc2ccc3[nH]ncc3c2c2c1CCCC2`, the growth is 3.93% (active) in test [1]; 5.02% (active) in test [2]; -46.9% (active) in test [3]; 8.98% (active) in test [4]; 8.3% (active) in test [5]; 3.35% (active) in [6]. Moreover, the growth in [7] was 10.9%; in [8] it was -9.24% (active); in test [9] it was 9.47% (active).

As for `COc1ccc(-c2cc(=O)c3c(OC)c4ccoc4cc3o2)cc1`, the growth is 92.4% in test [1]; 82.1% in test [2]; 104% in [3]; 82.4% in test [4]; 92.5% in test [5]; 86.1% in test [6]. Further, the growth in [7] was 98.4%; in [8], 95.1%; in test [9] it was 118%.

As for `CCC([N+](=O)[O-])S(=O)(=O)c1ccc(C)cc1` (stereo not given), the growth in test [1] was 105%; in [2], 101%; in [3] it was 85.1%; in test [4], 94.4%; in [5] it was 100%; in [6], 101%. Moreover, the growth was 101% in [7], 98.2% in [8] and 112% in test [9].

As to `COc1cc(-c2nn(-c3ccc(C)cc3)cc2C(=O)O)ccc1O`, the growth is 99.4% in [1]; 107% in test [2]; 87.5% in [3]; 97.7% in test [4]; 108% in [5]; 91% in test [6]. Moreover, the figures for the growth in test [7], in test [8] and in test [9] were 96.1%, 86% and 104%, respectively.

In the case of `CSc1nc2c(c(=O)[nH]1)C1(C(=O)Nc3ccccc31)c1c(nc(SC)[nH]c1=O)N2`, the growth in test [1] was 107%; in [2], 112%; in [3] it was 99.5%; in [4], 106%; in test [5], 97.9%; in test [6], 107%. In addition, the growth is 99.8% in test [7], 102% in [8] and 105% in [9].

Turning to `CCCOc1cc2ccccc2cc1C(=O)Nc1nc(NC)c2c(ccc3nccc32)[nH]1`, the growth was -50% (active) in [1]; -73.1% (active) in [2]; -87.1% (active) in test [3]; -78.8% (active) in test [4]; -85.5% (active) in [5]; -51.5% (active) in [6]. Besides, the values for the growth in test [7], in test [8] and in test [9] were -77.3% (active), -81% (active) and -84.4% (active), respectively.

For `C[n+]1ccccc1/C=C/c1ccc2cccc(O)c2n1`, the growth in test [1] is 106%; in test [2] it was 101%; in test [3] it was 86.8%; in [4], 97%; in test [5] it was 100%; in [6], 94.7%. Further, the growth in test [7] was 105%; in [8], 104%; in test [9], 95.7%.

For the molecule `Cc1cc(N2CCN(c3ccnc4cc(Cl)ccc34)CC2)nc(N2CCOCC2)n1`, the growth in test [1] is 73.6%; in test [2], 67.6%; in [3], 88.9%; in test [4], 82.6%; in test [5], 93.9%; in test [6], 51.9%. Also, the values for the growth in test [7] and in test [9] were 84.3% and 104%, respectively.

`C#CC(F)(F)[C@]1(O)CC[C@H]2[C@@H]3CCC4=CC(=O)CCC4=C3[C@@H](c3ccc(C4CC4)cc3)C[C@@]21C`: the growth in test [1] was 59.3%; in [2], -63.9% (active); in test [3], -15.9% (active); in test [4] it was 46.1%; in test [5], -32.2% (active); in test [6], -53.8% (active). For the same molecule, the growth in test [7] was 26.7%; in test [8], -84.6% (active); in test [9], 90.2%.

With `OCCNc1nccc(N2CCN(c3ccnc4cc(Cl)ccc34)CC2)n1`, the growth in [1] is 51.3%; in test [2], 45.7%; in test [3], 71.3%; in [4], 88.9%; in test [5], 86%; in [6] it was 72.2%. Moreover, the values for the growth in [7] and in [9] were 71.4% and 94%, respectively.

`Nc1n[nH]c2ccc([C@@H]3Nc4ccc5[nH]ncc5c4[C@H]4C5C=CC(C5)[C@@H]34)cc12` (stereo not given in full): the growth in test [1] was 10.8%; in [2], 11.5%; in [3] it was -9.96% (active); in [4] it was 27%; in test [5] it was 18%; in test [6], 13.8%. In addition, the values for the growth in test [7], in test [8] and in test [9] were 37.5%, 9.79% (active) and 54.6%, respectively.

Turning to `COc1ccc(-c2nn(-c3ccc(Cl)cc3)cc2-c2nc3ccccc3[nH]2)cc1`, the growth in test [1] is 103%; in test [2] it was 84.5%; in test [3], 76.6%; in test [4] it was 91.9%; in [5] it was 104%; in test [6], 81.5%. Further, the growth in test [7] is 75.8%; in [8] it was 82.1%; in test [9], 99.5%.

For the molecule `C=C1C(=O)O[C@H]2[C@H]1CC/C(COC(=O)NCc1ccc(OC)c(OC)c1)=C\CC[C@@]1(C)O[C@@H]21`, the growth was 50.7% in test [1]; 28.8% in [2]; 58.7% in test [3]; 87.2% in test [4]; 86.5% in test [5]; 78.4% in test [6]. In addition, the growth in [8] is 69.4%.

Regarding `NC(=NCCCC1(c2ccccc2)CCCC1)Nc1ccc(Cl)cc1`, the growth in [1] is 28.9%; in test [2] it was -15.4% (active); in test [3] it was 41.1%; in [4], 55.9%; in [5] it was -26.6% (active); in test [6], 43.3%. The growth in test [8] was -50% (active).

As for `COc1ccc2c(c1)C(=O)/C(=C/c1ccccn1)CC2`, the growth was 68.5% in test [1]; 43.3% in [2]; 75.8% in test [3]; 76.1% in [4]; 69.3% in test [5]; 87.6% in test [6]. For the same molecule, the growth in test [8] is 44.5%.

With `CCOC(=O)c1sc(Nc2ccc(Cl)cc2)nc1C`, the growth in test [1] is 13.1%; in test [2] it was 4.65% (active); in [3] it was -11.2% (active); in test [4], 37%; in [5], 13.5%; in [6] it was 14.2%. For the same molecule, in test [8], the growth was 9.91% (active).

Regarding `COc1ccc(-c2nc(SCC(=O)Nc3ccc(C(=O)/C=C/c4ccc(Cl)cc4)cc3)[nH]c(=O)c2C#N)cc1`, the growth was 97.9% in test [1]; 103% in test [2]; 85.2% in [3]; 39.4% in [4]; -15.3% (active) in [5]; 93.6% in [6]. For the same molecule, the growth in test [8] is -79.4% (active).
